# Bioassay records from PubChem BioAssay.
# hgDAF-12 ag: activates the H. glycines DAF-12 receptor ligand-binding domain; activation, % at 6.8 µM; HEK293 GAL4-hgDAF12 UAS-luciferase reporter, agonist luminescence; normalized to butyrate control; AID 687014; 370,000 compounds, 1.8% hits;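 active means activation above a cutoff set at the mean of all screened compounds plus 3 SD, cut at about 10% in these data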;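 further: 0% = DMSO wells and 100% = sodium butyrate wells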
# DAX1 inh-1: DAX1 (NR0B1) inhibition, primary screen; HEK293T StAR-luciferase reporter, SF-1/DAX-1 repression relief; inhibition, % at 6.8 µM; 370,000 compounds, 1.1% hits;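 active means inhibition above the mean over all tested compounds plus 3 SD, cut at about 3.6% in these data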;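 further: 0% = DAX-1 cells with DMSO and 100% = cells lacking DAX-1 with DMSO; higher inhibition means more luminescence from relief of DAX-1 repression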
# DAX1 inh-2: inhibitors of human orphan nuclear receptor DAX1 (NR0B1); HEK293 Gal4-DAX1 luciferase reporter, luminescence; inhibition, % at 6.75 µM; 340,000 compounds, 0.99% hits;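 active means inhibition above the mean over all tested compounds plus 3 SD, cut at about 4.2% in these data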;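 further: 0% = DAX1-transfected cells with DMSO and 100% = empty-vector control cells with DMSO; inhibition shows as a rise in luminescence from relieved DAX1 repression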
# hcDAF-12 act: activators of H. contortus DAF-12 nuclear receptor | HEK293 hcDAF-12 lit1-tk-luc reporter, luminescence; 0% DMSO, 100% Δ7-dafachronic acid | activation, % at 6.8 µM | 370,000 compounds, 1.4% hits | AID 652067;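 active means activation above the mean of all tested compounds plus 3 SD, cut at about 5.5% in these data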;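 further: 100% = response to 3 µM Δ7-dafachronic acid high control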
# ssDAF12 agonist: activators of S. stercoralis DAF-12 nuclear receptor; activation, % at 6.8 µM; AID 652126; 370,000 compounds, 1% hits; HEK293 ssDAF-12/GRIP1 lit1-tk-luc reporter, luminescence; % of 3 µM dafachronic acid response;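 active means activation above the mean over all tested compounds plus 3 SD, cut at about 0.9% in these data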;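 further: 0% = DMSO-only wells and 100% = 3 µM delta7-dafachronic acid wells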
# LXRb hcDAF ctr: activates human LXR-beta, counter-screen for hcDAF-12 agonists; shares compounds with hcDAF-12 act; HEK293 Gal4-LXR tk-luc reporter, luminescence, 24 h; normalized: DMSO 0%, positive control 100%; activation, % at 6.8 µM; 3,400 tested, under 10 active; AID 743027;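 active means mean percent activation of the reporter above a cutoff set as the average over tested compounds plus their standard deviation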
# Target sequence (P55055 whole entry, looked up, the tested form may be a part): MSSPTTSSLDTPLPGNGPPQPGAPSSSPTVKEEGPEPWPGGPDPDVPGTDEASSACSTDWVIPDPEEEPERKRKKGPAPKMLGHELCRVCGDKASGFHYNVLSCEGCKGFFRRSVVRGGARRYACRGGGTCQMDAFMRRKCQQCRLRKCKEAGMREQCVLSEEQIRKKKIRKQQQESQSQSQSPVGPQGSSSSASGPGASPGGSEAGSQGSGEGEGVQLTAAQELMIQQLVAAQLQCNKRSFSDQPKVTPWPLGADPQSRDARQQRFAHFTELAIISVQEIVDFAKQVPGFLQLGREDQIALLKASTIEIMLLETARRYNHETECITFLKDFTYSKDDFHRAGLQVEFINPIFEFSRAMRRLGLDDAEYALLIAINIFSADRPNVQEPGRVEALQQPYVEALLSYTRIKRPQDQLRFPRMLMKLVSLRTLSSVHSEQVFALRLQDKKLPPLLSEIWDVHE
# hcDAF12 conf: confirmation of H. contortus DAF-12 agonists; 3,400 compounds, 61% hits; activation, % at 6.8 µM; HEK293 hcDAF-12 lit1-tk-luc reporter, luminescence; % of Δ7-dafachronic acid response; AID 743032; shares compounds with hcDAF-12 act;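 active means mean activation across triplicate tests above the threshold derived from the earlier primary screen, cut at about 5.5% in these data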;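 further: 0% = DMSO only wells and 100% = 3 µM Δ7-dafachronic acid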
# The depositor's hits bear a star; . = no result given. Shown are actives, neighbours in structure and some others; about 4.1% of the full set was active somewhere.
SMILES,hgDAF-12 ag,DAX1 inh-1,DAX1 inh-2,hcDAF-12 act,ssDAF12 agonist,LXRb hcDAF ctr,hcDAF12 conf
Cc1sc(NC(=O)c2ccc(Cl)s2)c(C(N)=O)c1C,13*,2,4.6*,10*,2.0*,1,14*
Cc1c(C(=O)N2CCC2(C)C(=O)O)oc2ccccc12 (stereo not drawn),0,-1,.,-1,0,.,.
CC(=O)Nc1sc2c(c1-c1nc3ccccc3s1)CN(C(C)C)CC2,11*,-1,1,14*,2.5*,2,17*
COC(=O)N=Nc1c(O)[nH]c2ccc(Br)cc12,8,2,1,3,0,.,.
Fc1cccc2sc(Nc3nc4cc5c(cc4s3)OCCO5)nc12,2,2,1,10*,0,2,20*
O=c1c2ccccc2n(Cc2ccccc2)n1[C@@H](Cc1ccccc1)Cn1cc(-c2ccc(-c3ccccc3)cc2)nn1,-3,0,.,-1,-2,.,.
CC1CC(C)CN(C(=O)CSCC(=O)Nc2nc(-c3cccs3)cs2)C1 (stereo not drawn),7,1,0,8.2*,1,0,5
COCCCNC(=O)c1oc(=O)c2ccccc2c1-c1ccc(C)cc1,2,0,.,-2,-1,.,.
COC(=O)[C@]12C[C@H](CC(=O)NCC34CC5CC(CC(C5)C3)C4)C(=O)N(Cc3ccco3)C1=C[C@H](C(C)(C)C)O[C@@H]2C,-1,-1,.,-4,-2,.,.
O=C(NN=C(Cc1ccccc1)Cc1ccccc1)c1ccc(F)cc1,9,1,-1,6.8*,-1,0,1
C=CCSc1nc2c(C(=O)OCC)nnn2c2ccccc12,0,0,0,2,0,.,.
COC(=O)C1=C(C)N(Cc2cccc(C(F)(F)F)c2)C(=NCc2ccc3c(c2)OCO3)NC1c1ccc(F)cc1 (stereo not drawn),-1,-1,.,-3,-1,.,.
CC(C)CNC(=O)C1CSCCS(=O)(=O)N1Cc1ccc(F)cc1 (stereo not drawn),3,0,.,-2,-2,.,.
C=CCN(C(=O)[C@@H](C)[C@@H](O)c1ccc2ccccc2c1)c1ccccc1,0,-2,.,0,0,.,.
N#C/C(=C\c1ccc(-c2ccc(C(=O)O)cc2)o1)C(=O)Nc1ccc(F)cc1,9,1,-1,6.9*,0,0,5
Cc1ccc(-c2nc3cc(N)ccc3o2)cc1,13*,3.6*,-1,9.8*,1,2,9.2*
COc1ccc(C2c3ccc4ccccc4c3Oc3ncn(CCO)c(=N)c32)cc1OC (stereo not drawn),.,.,2,.,.,.,.
c1ccc(-c2nc3cc4ccccc4cc3[nH]2)nc1,9,2,-3,8.8*,0,2,11*
CN(C(=O)c1ccc2nc(N)sc2c1)c1ccccc1,-1,0,-1,-1,-1,.,.
CSc1nc(O)c(/C=C2\C=Nc3ccccc32)[nH]1,10,1,1,12*,0,0,11*
Oc1oc(-c2ccccc2)nc1C=Nc1cccc2ccccc12,3,-1,0,12*,0,0,5
Cc1cccc(NNC(=S)Nc2c(C)cccc2C)c1,-2,0,-1,-1,-1,.,.
COc1ccccc1Cc1c(-c2ccc(F)cc2)nc2cc(C)c(Br)c(C)n12,8,1,.,8.6*,1.1*,0,6.7*
COc1ccc2c(c1)[nH]c1c(=O)n(N)cnc12,1,1,5.7*,9.7*,1,0,6.4*
O=C(NCc1ccccc1Cl)C1CCC(CNS(=O)(=O)c2cccc3cccnc23)CC1 (stereo not drawn),-1,-2,.,-1,-1,.,.
SMILES,hgDAF-12 ag,DAX1 inh-1,DAX1 inh-2,hcDAF-12 act,ssDAF12 agonist,LXRb hcDAF ctr,hcDAF12 conf
COc1cc(Cl)ccc1OC1(C)CCN(Cc2ccc(-c3ccccn3)cc2)C1 (stereo not drawn),0,1,.,0,-1,.,.
COc1ccc(-n2c(SCC(=O)NCC3CCCO3)nc3c([nH]c4ccccc43)c2=O)cc1OC (stereo not drawn),10*,-1,0,8.1*,0,0,5
Cc1ccc(CSc2nnc(-c3n[nH]c4c3CCC4)n2N)cc1,5,2,.,-3,-1,.,.
O=C(Nc1ccc(OC(F)(F)F)cc1)c1ccc2ccccc2n1,9,1,0,7.8*,1,0,7.7*
O=C(O)c1cc(N/N=C/c2cccc3ccccc23)ccc1Cl,1,0,2,8.4*,0,1,8.2*
Brc1ccc(-c2nc(-c3cccnc3)no2)o1,9,0,2,3,-1,.,.
Cc1ccc(C(=O)/C=C/Nc2ccccc2C(N)=O)o1,12*,3,1,9.3*,0,1,5
Cc1cccc(C(=O)Nc2ccc(NC(=O)c3cccc(C)c3)cc2)c1,0,-1,-1,1,-2,.,.
CCOC(=O)CC[C@H]1CC[C@]2(CCCN(C(=O)c3ccno3)C2)O1,-2,0,.,-1,-1,.,.
COC(=O)c1c(NC(=S)Nc2ccc(F)cc2[N+](=O)[O-])sc2c1CCCCC2,2,-1,1,9.5*,0,0,2
CCc1ccc(C2c3[nH]c4ccccc4c3CCN2C(=O)CN2CCN(CC)CC2)cc1 (stereo not drawn),0,0,-1,8.5*,1,0,4
CCOC(=O)N1CCN(C(=O)c2ccc3nc(N4CCCCC4)sc3c2)CC1,1,0,0,-1,-1,.,.
CC(C)c1ccc2oc(-c3ccc(N)cc3)nc2c1,8,2,-2,12*,1,2,15*
Cc1csc(NC(=O)c2ccc(OCC3CCCO3)cc2)n1 (stereo not drawn),13*,4.3*,-1,6.7*,0,1,4
Cc1ccc(CNc2nc3ccccc3s2)s1,6,4.0*,-2,10*,1.0*,1,12*
COc1ccc(S[C@]2(C(=O)NC3CC3)CC(=O)N[C@@H]2c2ccc(OC)cc2)cc1,3,0,.,0,-1,.,.
O=C(COC(=O)c1cncc(Br)c1)Nc1ccc2c(c1)OCO2,1,0,2,7.0*,0,0,4
CCCC(C)NNC(=O)c1cc2ccccc2[nH]1 (stereo not drawn),-1,0,2,0,-1,.,.
COc1ccc(C(C)c2cn(C)c3ccccc23)cc1 (stereo not drawn),0,-1,.,2,0,.,.
Cc1cccc(C)c1NC(=O)/C(C#N)=C/c1ccc(-c2ccc(C(=O)O)cc2)o1,8,1,4.3*,7.0*,0,1,5
c1ccc(N2CC3CCc4ccccc4C3=N2)cc1 (stereo not drawn),7,1,4,12*,1.4*,1,12*
c1ccc2sc(NCC3CCCO3)nc2c1 (stereo not drawn),10,4.2*,4,8.2*,0,1,4
